An excerpt weighted towards active compounds, which were near 3.5% of everything screened.
BoNT-A LC inh2 – BoNT/A light chain protease inhibitors, primary screen, biochemical, flow cytometry, MLPCN library; AID 588499, 2011; actives 0.17% (n = 360,000); inhibition, % at 10 µM; Botulinum neurotoxin type A light chain protease (Clostridium botulinum A str. ATCC 3502); multiplex microsphere protease substrate cleavage
Autofluor counter – counter-screen for toxin protease inhibitors: compound fluorescence. AID 624483. fluorescence intensity (concentration not given with the values). actives 3.1% (n = 360,000). compound autofluorescence counterscreen, microsphere flow cytometry; active compounds read high; in the data active means fluorescence intensity above about 16000; inconclusive means no clear call, values can overlap the other calls
Anthrax LF prot – Bacillus anthracis LF protease inhibitors, primary screen, biochemical, multiplex microsphere, MLPCN library; actives 0.12% (n = 360,000); multiplex microsphere protease cleavage assay; AID 588501, 2011; Lethal factor (Bacillus anthracis), P15917; inhibition, % at 10 µM
BoNT-F LC inh – BoNT/F light chain protease inhibitors, primary screen, biochemical, flow cytometry, MLPCN library | Botulinum neurotoxin type F light chain protease (Clostridium botulinum) | Multiplex microsphere protease cleavage assay | inhibition, % at 10 µM | actives 0.22% (n = 360,000); in the data active means inhibition above about 35%, passing the limit was not always enough; inconclusive means no clear call, values can overlap the other calls
Hits are given with their value; – = inactive; ? = inconclusive; ! = a repeat was not active. Unless noted, no stated cut-off is given here; in the data, active means inhibition above about 30%; inconclusive means no clear call, values can overlap the other calls; inactive means below that.

SMILES | BoNT-A LC inh2 | Autofluor counter | Anthrax LF prot | BoNT-F LC inh
CC(Sc1nnc(C2CC2)n1C1CC1)C(=O)NC1(C#N)CCCCC1 (configuration not stated) | – | – | – | –
COc1cccc2cc(C(=O)CC3(O)C(=O)N(Cc4ccccc4)c4ccccc43)c(=O)oc12 (configuration not stated) | – | 20419 | – | –
O=C(NCc1ccco1)c1ccccc1Br | – | – | – | –
COc1ccc(S(=O)(=O)N2CCN(C)CC2c2ccccc2)cc1OC (configuration not stated) | – | – | – | –
O/N=C/Cc1[nH]c2ccccc2c1-c1ccccc1 | – | – | – | –
CCCCNCCOCCSc1ccc(Cl)cc1 | – | 21188 | – | –
Cc1cc(C)cc(C(=O)O/N=C(\N)c2ccc(Br)cc2)c1 | – | 20148 | – | –
CCSc1ccc(C(=O)Nc2ccc(Br)cn2)cc1[N+](=O)[O-] | – | 19284 | – | –
O=C1c2cccnc2C(=O)N1C1CCCCC1 | – | 21393 | – | –
CC(C)N(C(=O)[C@H]1C[C@H](CC(=O)NCCCn2ccnc2)C(=O)N2CCc3c([nH]c4ccc(Cl)cc34)[C@]12C)C(C)C | – | – | – | –
CCN1C[C@@H]2[C@@H]3C(=O)N(Cc4ccccc4)C(=O)[C@@H]3[C@](C)(C1=O)N2C(=O)c1ccc(F)cc1 | – | – | – | –
O=c1cc(CN2CCN(C/C=C/c3ccccc3)CC2)c2cc(O)c(-c3ccccc3)cc2o1 | – | – | – | –
CC(O)(CS(=O)(=O)Cc1ccccc1)C(=O)Nc1cccc(C(F)(F)F)c1 (configuration not stated) | – | 20560 | – | –
O=C(Nc1nccc(-c2cccs2)n1)c1ccccc1Cl | – | 19543 | – | –
O=C(c1cccs1)c1coc2ccc(O)c(CN(CCO)CCO)c12 | – | 21865 | – | –
O=C1C2C3C=CC(C3)C2C(=O)N1c1n[nH]c(-c2ccccc2)n1 (configuration not stated) | – | 23080 | – | –
CCOc1ccc2nc3ccc4[nH]onc4c3c2c1 | ? | – | – | 49.5
COc1ccc(-c2noc(-c3ccccc3C(=O)Nc3cccnc3)n2)cc1OC | – | – | – | –
O=C(Nc1nnc(-c2ccccc2)s1)c1cc(S(=O)(=O)N2CCOCC2)c(Cl)cc1Cl | ? | 23535 | – | –
COc1ccc(C(CNC(=O)c2nn(-c3ccccc3)c(=O)c3ccccc23)N2CCOCC2)cc1 (configuration not stated) | – | – | – | –
O=C(c1ccccc1)N1N=C(C(F)(F)F)CC1(O)c1ccc(F)cc1 (configuration not stated) | – | – | – | –
Cc1ccc(OCC(=O)NCCNC(=O)c2ccco2)cc1C | – | – | – | –
CSc1ccc(N2CCN(CCCNC(=O)Nc3ccccc3F)CC2)cc1 | – | 24815 | – | –
N#Cc1ccc(CN2CCN(C(=O)CNS(=O)(=O)c3ccc4c(c3)OCCCO4)CC2)cc1 | – | – | – | –
COc1ccc(-c2ccc(N3C(c4ccsc4)=Cc4ccc(F)cc4C3c3c[nH]c4ccccc34)cc2)cc1 (configuration not stated) | – | – | – | –
SMILES | BoNT-A LC inh2 | Autofluor counter | Anthrax LF prot | BoNT-F LC inh
COc1cccc(-c2cc3nc(C)c(C)c(N4CCN(C(=O)c5ccoc5)CC4)n3n2)c1 | – | – | – | –
CCOC(=O)C1CCCN(CCCc2ccccc2)C1 (configuration not stated) | – | 23848! | – | –
COc1ccc(OC)c(-n2nnnc2SCC(=O)Nc2ccc3c(c2)OCCO3)c1 | – | – | – | –
Cc1ccc(NCc2nnc(SCC(N)=O)o2)c(C)c1 | – | – | – | –
O=C(CSc1ccc(-c2ccc(F)cc2)nn1)NCc1ccco1 | – | – | – | –
COc1ccccc1CN1CCc2c([nH]c3ccccc23)C1 | – | – | – | –
CCCCOc1ccc(C2C3CN(C(=O)OCC)CC=C3C(C#N)=C(N)C2(C#N)C#N)cc1OC (configuration not stated) | – | 23656 | – | –
O=C(Nc1ccccc1C(=O)NCc1ccco1)c1ccco1 | – | 17328 | – | –
Nc1c(C(=O)NCc2ccco2)c2nc3ccccc3nc2n1CCN1CCOCC1 | – | 21216 | – | –
COC(=O)COc1ccc(S(=O)(=O)NCCC2=CCCCC2)cc1 | – | – | – | –
CCN(CC)C(=O)c1csc(COCCO)n1 | – | – | – | –
O=c1cnnc(SCCc2ccccc2)[nH]1 | – | 23384 | – | –
C(=N\n1cnc2ccccc21)/c1cccnc1 | – | 22275 | – | –
O=C(NCc1ccc2c(c1)OCO2)c1ccc(CS(=O)(=O)c2cccc(C(F)(F)F)c2)o1 | – | – | – | –
CCOC(=O)c1c(C)n(CC(COC(C)=O)OC(C)=O)c2ccc(OC(C)=O)cc12 (configuration not stated) | – | 16360 | – | –
CCN(CC)c1ccc(NC(=S)NC(=O)c2ccco2)cc1 | – | – | – | –
O=C(NC1CCCCC1)C(c1ccco1)N(C(=O)c1csnn1)C1CCCC1 (configuration not stated) | – | 22986 | – | –
Cc1cc(NC(=O)c2ccccc2)ccc1NC(=O)c1ccccc1Cl | – | – | – | –
Cc1ccc(-c2cc(=O)[nH][nH]2)c(C)c1 | – | 22424 | – | –
O=c1[nH]c2ccc(S(=O)(=O)N3CCN(Cc4ccccc4)CC3)cc2[nH]c1=O | – | 21331 | – | –
CCOc1ccccc1NC(=O)N1CCC(c2nc3ccccc3[nH]2)CC1 | ? | 21924 | – | –
Cc1cnc(C(=O)OCC(=O)NCc2cccc(Cl)c2)cn1 | – | – | – | –
O=C(Cc1c(O)c2ccccc2[nH]c1=O)N(Cc1ccccc1)Cc1ccccc1 | – | 22649 | – | –
CCOc1ccc(NC(=O)c2cccc(NC(C)=O)c2)cc1S(=O)(=O)N1CCCC1 | – | – | – | –
COc1ccc(C(C)C)cc1S(=O)(=O)Nc1ccc(Cl)cn1 | ? | 22386 | – | –
SMILES | BoNT-A LC inh2 | Autofluor counter | Anthrax LF prot | BoNT-F LC inh
CCCN1C(=O)/C(=C/c2c(NCCCOC(C)C)nc3c(C)cccn3c2=O)SC1=S | – | – | – | 35.3
O=C(OCC(=O)N1CCN(C(=O)c2ccco2)CC1)c1cc(F)c(F)cc1Cl | – | – | – | –
COn1c(SC(C)C)nc2ccccc2c1=O | – | – | – | –
COc1ccc2c(c1)c1nc3ccccc3nc1n2CCn1c(=O)oc2ccccc21 | – | 16506 | – | –
O=C(Cn1c2[n+](c3ccc(C(F)(F)F)cc31)CCCCC2)Nc1ccccc1 | – | – | – | –
C/C(=N\NC(=O)C(C)Oc1ccc([N+](=O)[O-])cc1)c1ccccn1 (configuration not stated) | ? | 24747 | – | –
COc1ccc(-c2noc(Cn3cc(S(=O)(=O)N4CCCC4)ccc3=O)n2)cc1 | – | ? | – | –
Cc1nc(-c2cccc(NS(=O)(=O)c3cccc4ccccc34)c2)cs1 | ? | 22200 | – | –
CSCCC(NC(=O)C1CCC(C)CC1)C(=O)NCCN1CCOCC1 (configuration not stated) | – | 22383 | – | –
Cc1cccc(NC(=O)CC2Nc3cccc4cccc(c34)NC2=O)c1 (configuration not stated) | ? | 17191 | – | –
[O-][N+]1=c2ccc(Nc3ccccc3)cc2=NC12CCCCC2 | – | 16589 | – | –
COc1cc(F)ccc1S(=O)(=O)NCc1cccnc1 | – | – | – | –
CC(=O)Nc1ccc(NC(=O)c2cc(C)nn2-c2ccccc2)cc1 | ? | 22454 | – | –
COc1cccc(CN2CCC(C(=O)N3CCN(c4ccccc4F)CC3)CC2)c1 | – | – | – | –
O=S(=O)(Nc1cccc(S(=O)(=O)N2CCCCC2)c1)c1ccc(Cl)s1 | – | – | – | –
Cc1cccc(C(=O)O/N=C(\N)c2ccc(Br)cc2)c1 | – | – | – | –
